These results are taken from PubChem BioAssay AID463173 (ICCB-Longwood Screening Facility, Harvard Medical School, 2010).

Out of some 52,000 compounds screened, about 4,300 (8.3%) were called active. Rule as the data show it: active = survival mostly below about 52% (no sharp cut-off); inactive = mostly above about 56%. What follows is part of a selection rich in actives, with near analogues and random picks from the rest.

For this experiment, the system named is DeltatarO mutant. Briefly: growth inhibition of S. aureus wild type versus tarO mutant, primary screen, teichoic acid synthesis inhibitors, RN4220, OD600 (AID 463173). The following applies: OD600, 18 h, stronger effect = lower value, screened at 18.75 µg/mL (by protocol).
Consider `CCc1ccccc1NC(=O)Nc1c(C)n(C)n(-c2ccccc2)c1=O`, for which the survival is 88% (inactive). Turning to `N#CCC(c1ccccc1)c1ccc2c(c1)OCO2` (stereo unspecified), the survival is 92% (inactive). Regarding `O=C(OCC(=O)N1CCc2ccccc21)c1ccccc1`, the survival is 92% (inactive).

In the case of `Cc1nc(-c2ccc(C)c(N3CCN(C(=O)Nc4cccc(Cl)c4C)CC3)c2)no1`, the survival is 88% (inactive).

With `COc1ccccc1Cn1cc(C(=O)c2ccc(C)cc2)c(=O)c2cc(C)ccc21`, the survival is 112% (inactive). Next, `COC(=O)c1c(NC(=O)COc2c(C)cccc2C)sc2c1CCCC2`: 2% (active); `Cc1ccc(CNC(=O)c2c3c(nc4ccccc24)C(=O)N(C2CCCCC2)C3)cc1`: 91% (inactive); `CCc1nn2c(=O)c(S(=O)(=O)Nc3cccc(F)c3)c(C)nc2s1`: 70% (inactive). In the case of `CCC(Cc1ccccc1)NC(=O)c1cccc(Nc2nc3ccccc3nc2-n2nc(C)cc2C)c1` (stereo unspecified), the survival is 63% (inactive). Turning to `CCOc1ccc(-c2nnc(SCC(=O)NC3CCCCC3)nc2-c2ccc(OCC)c(OC)c2)cc1OC`, the survival was 78% (inactive).

`CCOc1ccccc1Nc1sc(C(=O)c2ccccc2)c(N)c1S(=O)(=O)c1ccc(C)cc1`: the survival is 92% (inactive). Consider `Cc1csc2nc(-c3cccc(NC(=O)C(C)C)c3)cn12`, for which the survival was 73% (inactive). Next, `O=C(OCc1ccccc1F)c1ccc(-c2nnn(Cc3ccccc3)n2)cc1`: 122% (inactive). For `Cc1ccc(CNC(=O)c2nc(S(=O)(=O)Cc3ccc(C)cc3)ncc2Cl)cc1`, the survival was 41% (active). For the compound `COC(=O)c1ccccc1NC(=O)Cn1c(CCC(=O)O)ccc1-c1cccs1`, the survival is 54% (inactive). Next, `Cc1sc2c(c1C)c(=O)n(-c1ccc(Cl)cc1)c(=O)n2Cc1cc(=O)n2cc(Br)ccc2n1`: 76% (inactive); `Cc1ccc(S(=O)(=O)N(Cc2nc(-c3cccc(C)c3)no2)C2CCCCC2)cc1`: 46% (active). As for `CCCSCCCNC(=O)C1CCN(c2nc3ccccc3nc2C(F)(F)F)CC1`, the survival was 0% (active). Take `Cc1cccc(-c2nc(CN3CCCC(C(=O)N4CCN(c5cc(Cl)ccc5C)CC4)C3)c(C)o2)c1` (stereo unspecified): the survival was 68% (inactive). Next, `COc1ccc(NC(=O)C(Cc2ccccc2)n2cccc2)cc1OC` (stereo unspecified): 79% (inactive). On to `COc1ccc(CNC(=O)CN2C(=O)COc3ccc(S(=O)(=O)N4CCOCC4)cc32)cc1`, for which the survival was 75% (inactive). Take `COc1ccc(NC(=O)CN(C)S(=O)(=O)c2cccc3nsnc23)cc1`: the survival is 106% (inactive). Take `COc1ccc(Cl)cc1NC(=O)CSC1=Nc2ccccc2C2=NC(CC(=O)NCc3ccc4c(c3)OCO4)C(=O)N12` (stereo unspecified): the survival is 87% (inactive). `COc1cccc(N2C(=O)C(CC(=O)Nc3cccc(F)c3)N(C(C)C)C2=O)c1` (stereo unspecified): the survival is 94% (inactive).

In the case of `CCc1ccc(NC(=O)c2ccc3c(c2)nnn3CC)cc1`, the survival is -4% (active). On to `CCC1Oc2ccccc2N(CC(=O)NCc2ccccc2)C1=O` (stereo unspecified), for which the survival was -1% (active). `COc1ccc(-c2nc(-c3ccccc3)c(-c3ccc(O)cc3)[nH]2)cc1`: the survival is 1% (active). As for `Cc1ccc(NC(=O)[C@@H](c2ccccc2)N2Cc3ccccc3C2=O)cc1`, the survival was 71% (inactive). As to `COCCNC(=O)c1cc2ccccc2o1`, the survival is 104% (inactive). `CCc1ccccc1N1C(=O)N(CC(=O)c2ccc(OC)cc2)c2ccccc2S1(=O)=O`: the survival was 79% (inactive). The result for `CNS(=O)(=O)c1cn(CC(=O)N2CCN(c3ccc(Cl)cc3)CC2)cc1S(=O)(=O)NC` reads 106% (inactive); that for `CCCCN(CC)CCCNC(=O)c1nn(-c2ccc(OC)cc2)c(=O)c2c1c1ccccc1n2C`, 123% (inactive). The result for `COc1cccc(NC(=O)CN2CCCN(S(=O)(=O)c3ccc(Br)cc3)CC2)c1` reads 58% (inactive); that for `COc1ccc(/C=C/C(=O)Nc2nc3n(n2)C(c2ccccc2)C=C(c2ccccc2)N3)cc1` (stereo unspecified), 70% (inactive); that for `COc1cc(C)ccc1OCCSc1nc2ccc(NC(=O)c3ccco3)cc2s1`, 62% (inactive). `CCn1cc(C(=O)NCc2ccccc2)c(=O)c2cc(S(=O)(=O)N3CCc4ccccc4C3)ccc21`: the survival is 73% (inactive). Take `Cc1cccn2c(=O)c3cc(C#N)c(=O)n(-c4nnc(SCc5ccccc5F)s4)c3nc12`: the survival is 70% (inactive). As for `COc1ccc(-c2nc3cc(C)ccn3c2NC(=O)c2ccc(C)c(C)c2)cc1`, the survival was 68% (inactive). The result for `Cc1ccccc1Nc1nnc(-c2ccc(C)c(S(=O)(=O)N3CCOCC3)c2)c2ccccc12` reads 85% (inactive). The result for `O=C(O)c1ccccc1C(=O)Nc1cccnc1` reads 89% (inactive); that for `CC(SCc1ccccc1)C(=O)NCc1ccccn1` (stereo unspecified), 77% (inactive); that for `COc1cccc(NS(=O)(=O)c2ccc3c(c2)[C@H]2C=CC[C@H]2[C@@H](c2ccccc2Cl)N3)c1`, 163% (inactive). Consider `Cc1ccc2c(CNCCc3ccco3)c(C(=O)O)n(Cc3ccc(F)cc3)c2c1`, for which the survival was 59% (inactive). Next, `COC(=O)N1N=C(c2ccccc2)CC1(O)C(F)(F)F` (stereo unspecified): 85% (inactive). Next, `COc1ccc(-c2noc(CSc3nc4ccccc4[nH]3)n2)cc1OC`: 62% (inactive); `Cc1ccccc1-c1nnc(SCC(=O)N2CCCCC2)o1`: 64% (inactive).

As to `Cc1ccc(-n2nc(C(=O)N3CCN(c4ccccc4)CC3)c(=O)n(C)c2=O)cc1`, the survival is 124% (inactive). Consider `O=C(COc1ccc2ccccc2c1)NC1CC(=O)N(c2ccc(F)cc2)C1` (stereo unspecified), for which the survival is 69% (inactive). `Cc1nn(C)c(C)c1CCNC(=O)Nc1cccc(Cl)c1C`: the survival was 67% (inactive).

For the compound `CCOc1ccccc1NC(=O)C(CC)n1c(C(=O)OC)cc2occc21` (stereo unspecified), the survival is -4% (active). As to `CCOc1ccc(S(=O)(=O)NCC(c2ccc(N(C)C)cc2)N2CCCC2)cc1` (stereo unspecified), the survival is 107% (inactive).

As for `CC(C)COc1ccc(C(=O)Nc2cccc(-c3nc4ccccc4[nH]3)c2)cc1`, the survival was 43% (active). Consider `COC(=O)c1ccc(NC(=O)N2CCC(CN3CCc4ccccc4C3)CC2)cc1`, for which the survival is 6% (active). Turning to `CCOCCCNc1nc2cc(OC)c(OC)cc2c2nc(-c3ccccc3)nn12`, the survival was 44% (active). As to `COc1ccc(OC)c(NS(=O)(=O)c2ccc(-c3cc(C)no3)s2)c1`, the survival was 88% (inactive). Take `CCOC(=O)c1cc2c(ccn2-c2ccc(F)cc2)n1CC(=O)c1ccc2c(c1)OCCO2`: the survival was 100% (inactive).

Consider `CCOc1ccccc1C(=O)Nc1c(C(=O)Nc2ccc(F)cc2)oc2ccccc12`, for which the survival is 83% (inactive).

Take `CCOC(=O)c1cc2c(=O)n3ccccc3nc2n(Cc2ccco2)c1=NC(=O)c1ccc(OCC)cc1`: the survival was 37% (active).

`CCOC(=O)c1c(-c2ccccc2)oc2ccc(NS(=O)(=O)c3ccc(C(C)C)cc3)cc12`: the survival was 70% (inactive). For the compound `COc1ccccc1CNS(=O)(=O)c1ccc2c(c1)NC(=O)CC(=O)N2`, the survival is 89% (inactive).

Take `COc1ccccc1Nc1c2c(nc3ccc(NC(=O)c4ccccc4F)cc13)CCCC2`: the survival was 82% (inactive).
